Only some compounds are listed: those with a hit (about 8% of all), similar ones and a draw of the others.
KB-V1 cytotox: KB-V1 MDR subline cytotoxicity; KB-V1 MDR cells viability, CellTiter-Glo, 72 h; Potency, µM (series often up to 46.1 µM), most hits filed as cytotoxic; 3.4% of 400,000 active; AID 1347076; further: on the % scale 0 is the no-effect control and ±100 the full control effect; nearly all actives have a fitted effect of over 60% in size
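Following 72 h at 37 degrees C with compound, KB-V1 cell viability was read by CellTiter-Glo luminescence, medium being phenol-red-free DMEM plus 10% FBS; concentration-response parameters came from normalized, curve-fitted qHTS data.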
KB-3-1 tox: kills parental KB-3-1 adenocarcinoma cells. KB-3-1 viability, CellTiter-Glo ATP luminescence, 72 h. Potency, µM (series often up to 46.1 µM), hits mostly cytotoxic. 1.4% of 400,000 active; further: on the % scale 0 is the no-effect control and ±100 the full control effect; nearly all actives have a fitted effect of over 60% in size
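KB-3-1 cells, DMEM (no phenol red) + 10% FBS; compound by pin transfer, 72 h, 37 °C. Readout: CellTiter-Glo luminescence after 10 min. Data normalized, curve-fitted.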
MCF10A rereplic: inducers of DNA re-replication in MCF 10A breast cells | AID 624296 | 2.9% of 350,000 active | Potency, µM (series often up to 46.1 µM), without a hit: top-dose activity, positive = re-replication, usual class: activators | MCF 10A DNA re-replication, Hoechst nuclear intensity, 48 h; further: % of control where 0% means no effect; nearly all actives have a fitted effect of over 50% in size
HT1080 IDH1KD tx: HT-1080 IDH1 knockdown cell toxicity (counter line). Potency, µM (top dose mostly 46.1 µM), inactives show top-dose activity, negative = toxicity, hits mostly cytotoxic. 2% of 360,000 active. HT-1080 IDH1 knockdown viability, ATP luminescence, 48 h. AID 686971;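 further: 0% = DMSO wells and -100% = cell-free medium wells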
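Assay cells: HT-1080 with IDH1 knockdown, 750 per well, RPMI/5% FBS. Exposure: 48 h at 37 °C following 2 h pre-incubation. Read: CellTiter-Glo luminescence; fitted concentration-response, curve class assigned.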
HT1080NT lethal: kills 2HG-producing HT-1080-NT fibrosarcoma cells; HT-1080-NT fibrosarcoma viability, CellTiter-Glo ATP luminescence, 48 h; Potency, µM (highest dose often 46.1 µM), without a hit: at the top dose activity, negative = less viability, actives largely listed as cytotoxic; 1.6% of 360,000 active; AID 686970;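 further: NT is the 2HG producing partner of a matched IDH1 knockdown line; 0% = DMSO-treated cells and -100% = media-only wells without cells; nearly all actives have a fitted effect of over 55% in size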
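Viability of the 2HG-overproducing fibrosarcoma line after 48 hours of compound exposure at 37 degrees C was determined by luminescence with CellTiter-Glo, and concentration-effect curves were then fitted and categorized.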
SW480 rerep: inducers of DNA re-replication in SW480 colon cancer cells. SW480 DNA re-replication, Hoechst DNA content imaging, 48 h. Potency, µM (highest dose often 46.1 µM), for inactives: at the highest dose re-replication activation, actives largely listed as activators. 1.8% of 340,000 active; further: % of control where 0% means no effect; nearly all actives have a fitted effect of over 55% in size
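SW480 cells exposed to compounds for 48 hr at 37 C, 5% CO2, then Hoechst-stained 40 min. Nuclear DNA content imaged by fluorescence scanning (405 nm excitation, 500-530 nm emission); re-replication scored as increased high-intensity nuclei.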
The depositor's hits bear a star; i = inactive; ? = inconclusive; nt = not tested or not shown; [ ] = remark or other dose. The call rests on the fitted dose curve; in most records, active means well fitted curve in the direction sought with a large enough effect; inconclusive means small, poorly fitted or top-dose-only effect, or another doubt; inactive means no such curve, though single readings can be large; an effect the other way counts as inactive or inconclusive. Potency means the concentration at half of the fitted maximal effect.

SMILES	KB-V1 cytotox	KB-3-1 tox	MCF10A rereplic	HT1080 IDH1KD tx	HT1080NT lethal	SW480 rerep
O=C(CNC(=O)C(c1ccccc1)c1ccccc1)OCC(=O)c1cccc2ccccc12	i	i	nt	nt	nt	nt
O=C(c1coc(=O)c(Br)c1)N1CCCc2ccccc21	i	i	15µM*	0%	4%	1%
Oc1ccccc1-c1nc(NCc2ccco2)c2ccccc2n1	i	i	?	-26%	-25%	11%
COc1ccc(C(=O)c2coc3ccc(OC(C)=O)cc23)cc1	i	i	-9%	-9%	-4%	-2%
CCc1ccc(-n2nc(C)c3c(C)cc(=O)n(CC(=O)Nc4cc(C)ccc4C)c32)cc1	i	i	nt	nt	nt	nt
CCCn1c(NC(=O)c2ccc(C)cc2)nc2ccccc21	?	?	?	-10%	-5%	?
Clc1cccc(CSc2nnc(-c3ccccn3)n2Cc2ccco2)c1	10µM*	?	?	-19%	-19%	-6%
Cc1ccc(S(=O)(=O)Nc2ccccc2-c2ccccc2)cc1	?	3.3µM*	1.3µM*	4.1µM*	2.9µM*	0.82µM*
CN(C)c1ccc(-c2nnc(SCC(=O)NCc3ccco3)n2C)cc1	i	i	nt	nt	nt	nt
c1ccc(Cn2c(CNc3nc4ccccc4n3CCN3CCOCC3)nc3ccccc32)cc1	8.2µM*	i	27%	?	?	7%
COC(=O)c1ccc(NC(=O)c2c(NCc3cccc(F)c3)sc3c2CCCC3)cc1	i	i	nt	nt	nt	nt
CCCC[C@@H](CN[C@H](C)CNC)NCC1CCC(C(C)(C)C)CC1 (stereo not given in full)	?	?	?	18µM*	?	-8%[9.22 µM]
CCc1nnc2c(Nc3cccc(F)c3)nc3ccc(C(=O)c4ccccc4)cc3n12	9.2µM*	?	nt	nt	nt	nt
CCOC(=O)C1C(=O)NC(SC)=C(C#N)C1c1ccccc1F (stereo not given)	15µM*	i	-2%	1%	8%	-6%
O=C(Nc1ccc(Cl)cc1)Nc1nnc(CSCc2ccccc2)s1	21µM*	i	2%	4%	1%	0%
CCCCN(CC)CCNC(=O)c1cc2c(-c3ccc(Cl)cc3)nn(C)c2s1	23µM*	?	18µM*	21µM*	21µM*	?
O=C(O)/C=C/C(=O)c1ccc2c(c1)CCc1ccccc1-2	?	13µM*	3.7µM*	?	18µM*	4.1µM*
Cc1ccc(S(=O)(=O)N2CCCCC2c2cccnc2)c(C)c1C (stereo not given)	16µM*	?	2%	-3%	0%	-19%
Cc1ccc(-n2ncc(C(=O)NCCN3CCCC3)c2C2CCN(C(=O)OC(C)(C)C)CC2)cc1C	i	i	nt	nt	nt	nt
CC(NC(=O)COc1ccc(S(=O)(=O)N2CCCC2)cc1)c1ccccc1 (stereo not given)	i	i	-7%	-3%	0%	-2%
COc1cccc(CNC(=O)C2=C(C)C(=O)OC23CCN(C(C)=O)CC3)c1OC	i	?	nt	nt	nt	nt
CC(Nc1ccc(Br)cc1)C(=O)Nc1cccc(S(=O)(=O)N2CCOCC2)c1 (stereo not given)	i	?	-22%	-2%	-17%	-85%
COc1cc(C(=O)Nc2ccc3c(c2)CCN3C(C)=O)cc(OC)c1OC	?	3.3µM*	-7%	2.6µM*	?	?
COc1ccc(NC(=S)NN(C)C(=S)Nc2ccc(OC)cc2)cc1	?	?	?	1.3µM*	1.5µM*	3.7µM*
Oc1ccc(Br)cc1-c1cc(-c2ccc(Cl)cc2)n[nH]1	10µM*	18µM*	15µM*	23µM*	23µM*	15µM*
SMILES	KB-V1 cytotox	KB-3-1 tox	MCF10A rereplic	HT1080 IDH1KD tx	HT1080NT lethal	SW480 rerep
CCOC(=O)Cn1c(S(=O)(=O)Cc2ccccc2)nc2ccccc21	i	i	2%	2%	6%	23%
Cc1ccc(OCC(=O)N(C)CC(=O)Nc2ccc(F)cc2)c([N+](=O)[O-])n1	i	i	-4%	2%	6%	3%
Cc1nn(S(=O)(=O)c2ccc(F)cc2)c(C)c1S(=O)(=O)N1CCCCCC1	?	i	nt	nt	nt	nt
Cc1ccc(CSc2nc3ccncc3[nH]2)cc1	i	12µM*	1%	?	?	-14%
CCSc1nnc(-c2sc3nnc(-c4ccccc4)c(-c4ccccc4)c3c2N)o1	i	i	3.3µM*	16%	27%	?
Cc1ccc(C)c(S(=O)(=O)N2CCN(C(=O)C3CCN(C(=O)c4ccc(F)cc4)CC3)CC2)c1	7.3µM*	i	0%	-1%	0%	-8%
O=C(C(c1ccccc1)c1ccccc1)N1CCN(CCN2C(=O)c3cccc4cccc(c34)C2=O)CC1	i	i	15µM*	-17%	-22%	-3%
CCOc1ccc(OCCCC(=O)NNC(=O)c2ccncc2)cc1	i	i	-1%	10%	4%	1%
COc1cc(/C=N/Nc2nc(Nc3ccc(C)cc3)nc(-n3nc(C)cc3C)n2)cc(OC)c1OC	?	i	?	2.8µM*	4.5µM*	13µM*
COc1cccc(CN(Cc2ccco2)C(c2ccc(F)cc2)c2nnnn2C(C)(C)C)c1 (stereo not given)	?	?	?	-8%	-1%	4%
CC(C)CSc1nc(N2CCOCC2)c2c(c1C#N)CC(C)(C)SC2	i	i	?	-2%	-4%	3%
CCOc1ccc2[nH]c(C(=O)N/N=C/c3ccccc3OC)cc2c1	?	?	5.2µM*	?	?	15µM*
CCN(CC)CCCNC(=O)c1sc2nc(-c3ccc(F)cc3)cn2c1C	16µM*	i	23µM*	?	?	?
O=[N+]([O-])c1cc([N+](=O)[O-])c2cc3ccccc3nc2c1	i	3.7µM*	?	4.6µM*	16µM*	?
COc1ccc2[nH]c(C(=O)N/N=C/c3ccc(OC)c(O)c3)cc2c1	9.2µM*	6.5µM*	2.1µM*	1.2µM*	0.58µM*	12µM*
COC(=O)c1ccccc1S(=O)(=O)N1CCn2cccc2C1C (stereo not given)	i	i	3%	6%	24%	4%
O=C(Nc1ccc(C(F)(F)F)cc1)c1ccccc1	i	i	6%	7%	49%	5%
CCOC(=O)c1c(-c2ccc(C)o2)csc1NC(=O)CN1CCN(CC)CC1	i	i	18%	?	?	-6%

Source: PubChem BioAssay
